FXN GAA850 act: frataxin GAA850 promoter activation | HEK293 lucGAA850 FXN promoter luciferase reporter, 24 h; percent of 10 µM SAHA response | activation, % at 6 µM | 0.56% of 360,000 active;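 active = activation above the average of all compounds screened plus 3 SD, cutoff fixed separately per campaign, cut at about 7.5% in these data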
HSF1 activator: increases HSF-1 driven luciferase reporter signal | NIH3T3-HGL HSF-1 luciferase reporter, MG132, 8 h; 100% = twice DMSO control signal | activation, % at 9 µM | 1.7% of 300,000 active | AID 504408;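 active = mean replicate activation of at least 50% with a set share of replicates each reaching 50%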
HSP90 refold inh: HSP90 refolding inhibition in rabbit reticulocyte lysate; luciferase refolding luminescence, 3 h; inhibition, % at 5.6 µM; 0.91% of 290,000 active;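 active = inhibition above the screen-wide mean plus 3 SD, computed separately per campaign, cut at about 16% in these data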;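 also: inhibitors lower the luminescence because luciferase stays unfolded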
HSF1 inhib: HSF1 inhibition. NIH3T3-HGL HSE-luciferase, MG132-induced, luminescence 8 h; hits give low values. activity change, negative = inhibition, % at 7.5 µM (by protocol). 0.77% of 300,000 active. AID 2098;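 active = more than half of replicate wells show activity change below -50%, luminescence cut by over half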;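 also: luciferase reports HSF-1 transcriptional activity via heat shock element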
NR0B1 inh: NR0B1 (DAX1) inhibition. inhibition, % at 6.75 µM. HEK293 Gal4-DAX1 luciferase reporter, luminescence. 0.99% of 340,000 active. P51843. AID 504766;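 active = inhibition above the mean over all tested compounds plus 3 SD, cut at about 4.2% in these data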;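 also: inhibition shows as a rise in luminescence from relieved DAX1 repression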
Target sequence (P51843 207-470 limits assumed): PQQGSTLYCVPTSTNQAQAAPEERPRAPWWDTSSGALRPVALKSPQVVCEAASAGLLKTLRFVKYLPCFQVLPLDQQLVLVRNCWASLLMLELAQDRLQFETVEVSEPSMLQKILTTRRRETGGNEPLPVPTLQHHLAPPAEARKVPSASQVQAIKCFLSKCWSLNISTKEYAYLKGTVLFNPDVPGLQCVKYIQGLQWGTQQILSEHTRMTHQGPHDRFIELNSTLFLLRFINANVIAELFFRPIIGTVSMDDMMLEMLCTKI
AHR act: human AHR activation. P35869. AHR-responsive luciferase reporter cells, luminescence. activation, % at 5 µM. 2.5% of 320,000 active; in the data active = activation above about 47%
A number is an active result; . = inactive; ? = inconclusive; / = no result given. Hits are enriched below; roughly 5.9% of the tested compounds scored in any of these assays.

SMILES	FXN GAA850 act	HSF1 activator	HSP90 refold inh	HSF1 inhib	NR0B1 inh	AHR act
COc1ccc(N=C2S/C(=C\c3cc(C)n(C)c3C)C(=O)N2CC(C)C)cc1	.	.	.	.	.	.
C/C(=N\Nc1ccc(Cl)c(C(=O)O)c1)c1cccs1	.	.	.	.	.	.
CCOc1ccc(C(=O)N(Cc2ccc(OC)cc2)Cc2cc3cc(OC)ccc3[nH]c2=O)cc1	.	64.8	.	.	.	.
CCS(=O)(=O)c1nc(S(=O)(=O)c2ccc(C)cc2)c(N2CCC(C)CC2)s1	.	.	.	-88.9	.	.
CCOc1ccc(-n2nnnc2SCC(=O)NNC(=O)c2ccco2)cc1	.	.	.	.	.	.
Cn1cnc2cc(NC(=O)c3cccs3)ccc21	.	?	.	.	5.7	.
CS(=O)(=O)c1ccc2nc(NC(=O)CCS(=O)(=O)c3ccccc3)sc2c1	.	.	.	.	.	.
Cc1ccc(-c2cn3cccnc3n2)cc1	.	.	.	.	.	.
Cn1c(=O)c2cc(NC(=O)NCc3ccc(Cl)cc3Cl)ccc2n1Cc1ccc(F)cc1	.	/	/	/	/	/
O=C(O)Cn1cc(C(=S)N2CCCCC2)c2ccccc21	.	.	.	.	6.2	.
CN1CCN(c2ccc(S(=O)(=O)N3CCCCC3)cc2NC(=O)Cc2c(F)cccc2Cl)CC1	.	.	/	.	.	.
Cc1noc(C(=O)Nc2cccc(O)c2)c1Cl	.	.	.	.	.	.
Cc1noc(/C=C/Nc2ccc(F)cc2F)c1[N+](=O)[O-]	.	.	.	.	.	64
C[C@H]1CN([C@@H](C)CO)C(=O)CCCn2nncc2CO[C@H]1CN(C)S(=O)(=O)c1ccc(-n2cccn2)cc1	.	/	/	/	.	/
O=C(CSc1nc2ccccc2c(=O)n1NC(=O)Cc1ccccc1)NCc1ccccc1	.	.	.	.	.	.
Nc1nn(-c2cccc(F)n2)cc1-c1ccc(Cl)cc1	.	85	.	.	.	/
Cc1csc(=O)n1CC(=O)OCC(=O)Nc1ccccc1C(C)C	.	/	/	/	.	.
CCS(=O)c1ccccc1C(=O)OCC(=O)Nc1ccc2ccccc2c1 (stereo unspecified)	.	/	/	/	.	.
CCOC(=O)C1CCN(C(=O)C(C)Sc2ccc(Cl)cc2)CC1 (stereo unspecified)	.	.	.	.	4.7	.
CCOc1ccc(-c2nc(CSCC(=O)N3CCN(c4cccc(OC)c4)CC3)c(C)o2)cc1	.	.	24.0	.	.	.
Cn1c(CCN2CCCCC2)nc2cc(NC(=O)Nc3ccccc3)ccc21	.	57.5	.	.	.	.
Cc1ccc2oc(C(=O)Nc3cc(C)on3)c(C)c2c1	.	/	/	/	.	.
CCCN(CCC)C(=O)c1cc(-c2ccc3c(c2)OCO3)nc2ccccc12	.	.	.	.	.	66.2
O=C1CN(C(=O)c2ccc(Br)o2)C(c2ccccc2)c2cc(Cl)ccc2N1 (stereo unspecified)	.	.	.	.	.	66
COc1cc(NC(=O)COc2ccc(Cl)cc2)ccc1-c1cc2ccccc2oc1=O	.	.	.	.	.	55
SMILES	FXN GAA850 act	HSF1 activator	HSP90 refold inh	HSF1 inhib	NR0B1 inh	AHR act
O=C(/C=C/c1cccc(Cl)c1Cl)OCC(=O)N1CCOCC1	.	/	/	/	.	/
O=[N+]([O-])c1ccccc1CN1CCN(Cc2ccc3ccccc3c2)CC1	.	.	.	.	.	.
CC(=O)Nc1sc(C)c(C)c1C(=O)OCC(=O)Nc1ccccc1	.	/	/	/	.	.
C(=N\Nc1nncc2ccccc12)/c1ccccn1	.	.	28.9	.	.	.
CCn1c(-c2ccc(F)cc2)cnc1SCC(=O)N1CCc2ccccc21	/	70.4	.	.	/	.
Cc1nn(-c2ccc(Cl)cc2)c2sc(C(=O)N3CCN(c4ccccn4)CC3)cc12	.	.	.	.	.	77
CCOC(=O)c1c(C)[nH]c(C)c1S(=O)(=O)N1CCCCC1	.	57	.	.	.	.
Cc1ccc(CNC(=O)c2cc(S(=O)(=O)N3CCOCC3)cn2C)cc1	.	.	.	.	.	.
COc1ccc(/C=C/CN2CCN(Cc3cccc(OC)c3)C(CCO)C2)cc1 (stereo unspecified)	.	.	.	.	4.2	.
O=C(CCCc1ccccc1)N1CCc2ccccc21	.	59.0	.	.	.	.
Cc1ccc(C(=O)Nn2cnnc2)cc1	.	.	.	.	.	.
CC(=O)Nc1cccc(NC(=O)CSc2ncc(C(=O)Nc3ccc(F)cc3)c(=O)n2C)c1	.	.	/	.	.	66
Brc1ccc(C2=CC(c3ccco3)n3nnnc3N2)cc1 (stereo unspecified)	.	.	.	.	.	52.1
CSc1ccc(C#N)cc1NC(=O)c1cccnc1Cl	.	.	.	.	.	.
C=CCSc1nnc2c(n1)[nH]c1c(C)cccc12	.	.	.	.	.	64.5
O=C(c1cc2ccccc2o1)N(Cc1ccco1)Cc1cccs1	.	.	/	.	.	.
c1ccc2c(c1)NC(c1ccncc1)n1c-2nc2ccccc21 (stereo unspecified)	.	.	.	.	.	70
CN(C)c1cccc2c(C=C(C#N)C#N)ccc(N(C)C)c12	.	.	.	.	.	.
COc1ccccc1C(=O)N/N=C/c1ccc2c(c1)OCO2	.	?	.	.	.	50.0
Cn1cc(C(=O)C(=O)N2CCCc3ccccc32)c2ccccc21	.	.	.	.	.	68
CCC(c1nnnn1Cc1ccco1)N(Cc1ccccc1OC)Cc1cc2cc(C)ccc2[nH]c1=O (stereo unspecified)	.	89	.	.	.	.
CC(=O)Nc1ccc(S(=O)(=O)N2CCN(c3ccc(C(C)=O)cc3)CC2)cc1	.	/	/	/	/	/
O=C(CSc1ncnc2c1nnn2-c1ccc(F)cc1)NCC1CCCO1 (stereo unspecified)	.	74	.	.	.	.
CC(=O)c1ccc(NC(=O)CCC(=O)OCC(F)(F)C(F)F)cc1	.	.	16.6	.	.	.
CCOc1ccccc1NC(=O)c1nc(S(=O)(=O)Cc2ccccc2)ncc1Cl	.	.	.	-83	.	.
SMILES	FXN GAA850 act	HSF1 activator	HSP90 refold inh	HSF1 inhib	NR0B1 inh	AHR act
CC(C)n1cc(CN2CCCC(CNS(=O)(=O)c3cccc4cccnc34)C2)cn1 (stereo unspecified)	.	.	.	-66.2	.	.
Cc1nc(C)c(-c2csc(Nc3cccc(O)c3)n2)s1	.	.	.	.	.	.
COc1cc(N2CCCC2)c(OC)cc1/C=C1/NC(=S)NC1=O	.	.	.	.	.	65.8
Nc1nc2ccccc2n1C(=O)c1cccs1	.	.	.	.	.	52
CC1(C(=O)NS(=O)(=O)c2cccc(OC(F)F)c2)CCN1C(=O)c1ccccc1CCc1ccccc1 (stereo unspecified)	.	/	/	/	/	/
COCOCCn1cc(CN2CCS(=O)(=O)N(Cc3ccc(-c4ccc(Cl)c(Cl)c4)cc3)C(C(C)C)C2=O)nn1 (stereo unspecified)	.	/	/	/	.	/
Cc1cccc(OCC(=O)OC2CCN(C)CC2)c1	.	.	.	-55	.	.
Cc1ccc2sc(NNC(=O)c3cc(=O)c4ccccc4o3)nc2c1C	.	.	18	.	.	76
CCn1ncc(S(=O)(=O)N2CCN(c3cccc(OC)c3)CC2)c1C	.	.	.	.	.	.
O=C(NC(=S)Nc1ccc(N2CCOCC2)c(Cl)c1)c1cccs1	.	.	.	.	.	.
COc1cc(-c2noc(-c3ccccc3C(=O)NCc3ccco3)n2)cc(OC)c1OC	.	.	.	.	.	.

Bioassay records as filed in PubChem BioAssay.
